Measured values reported in PubChem BioAssay (EPA / NIEHS).
Several values for one entry are separate records, joined by “and”; a condition that tells them apart may be missing. Identical values can stand only once. Activity calls are given as the source filed them. How the source made its calls: active means hit-call score of the fitted dose curve at least 0.9, where 1 is the maximum; inactive means score below 0.9.

read-out: C-C motif chemokine 2 (Homo sapiens) (UniProt P13500); experiment: BSK_KF3CT_MCP1: BioMAP Diversity Plus: KF3CT Assay for Monocyte Chemoattractant Protein 1 (MCP1/CCL2) Biomarker Activity (AID 2283073); conditions: primary human keratinocytes with fibroblasts; actives raise or lower the signal
Procedure: BSK_KF3CT is a cell-based, multiplexed-readout assay that uses keratinocytes and foreskin fibroblasts, a human skin primary cell co-culture, with measurements taken at 24 hours after chemical dosing in a 96-well plate.BSK_KF3CT_MCP1 is an assay component measured in the BSK_KF3CT assay. It measures MCP-1 antibody related to regulation of gene expression using ELISA technology.Data from the assay component BSK_KF3CT_MCP1 was analyzed into 1 assay endpoint. This assay endpoint, BSK_KF3CT_MCP1, was analyzed with bidirectional fitting relative to DMSO as the negative control and baseline of activity. Using a type of binding reporter, gain or loss-of-signal activity can be used to understand changes in the signaling as they relate to the gene CCL2. Furthermore, this assay endpoint can be referred to as a primary readout, because this assay has produced multiple assay endpoints where this one serves a signaling function. To generalize the intended target to other relatable targets, this assay endpoint is annotated to the cytokine intended target family, where the subfamily is chemotactic factor.
The levels of cell surface (or secreted, indicated by the prefix "s") biomarker endpoints were measured by ELISA. Overt cytotoxicity to cells in confluent adherent cultures (all systems other than the BT system) was assessed by measuring total protein levels using sulforhodamine B (SRB) staining in parallel cultures at the time of biomarker measurements, indicated as SRB endpoints. For proliferation assays for adherent cell types, individual cell types are cultured at sub-confluence and relative cell numbers quantified by SRB staining at time points optimized for each system (48 h: 3C and CASM3C systems; 72 h: BT and HDF3CGF systems; 96 h: SAg system). SRB was performed by staining cells with 0.1% SRB after fixation with 10% TCA and reading wells at 560 nm.Viability and proliferation of PBMC (T cells) was quantified by Alamar Blue reduction for the SAg and BT systems. For PBMC viability (referred to as PBMC Cytotoxicity within the assay endpoint names), cells were plated (75,000/well in a 96-well plate) and then chemical samples added for 1 h before addition of activators, SEB and TSST-1 (20 ng/mL final concentration each). Cells were incubated for 90 h. Then, Alamar Blue (20 uL/well) (Invitrogen, Cat DAL1100) was added for 6 h, and the plates were read with a fluorescence microplate reader at 546/580 nm (excitation/emission). For PBMC proliferation, cells were plated and activated as above but incubated for only 16 h prior to addition of Alamar Blue. Plates were read after 6 h.

SMILES	outcome	AC50
CCC[Si](OC(C)=O)(OC(C)=O)OC(C)=O	inactive	
CC[N+](CC)(CC(=O)Nc1c(C)cccc1C)Cc1ccccc1	inactive	
Cc1cccnc1	inactive	
CN(C)CCC(c1ccc(Cl)cc1)c1ccccn1 (configuration not stated)	inactive	
CC[N+](CC)(CC(=O)Nc1c(C)cccc1C)Cc1ccccc1 (tested in a mixture with another compound)	inactive	
CCCCCCCCCCCCCCCCCC[N+](C)(C)C		3.36 µM (active)
CCCCC(CC)COC(=O)C=Cc1ccc(OC)cc1 (configuration not stated)	inactive	
COC(=O)/C=C\C(=O)OC	inactive	
CCCCCCCCCCC1CO1 (configuration not stated)		20 µM (active)
COc1ccc(C(=O)c2ccccc2O)c(O)c1	inactive	
Cc1c(C(N)=O)cc([N+](=O)[O-])cc1[N+](=O)[O-]	inactive	
Cc1cc(-n2nc3ccc(Cl)cc3n2)c(O)c(C(C)(C)C)c1	inactive	
COc1cc(CNC(=O)CCCC/C=C/C(C)C)ccc1O	inactive	
CCCCCCCCCC/C=C/C1CC(=O)OC1=O (configuration not stated)	inactive	
OC(C(F)(F)F)(C(F)(F)F)C(O)(C(F)(F)F)C(F)(F)F		7.89 µM (active) and 7.97 µM (active)
COc1ccccc1Oc1c(NS(=O)(=O)c2ccc(C(C)(C)C)cc2)nc(-c2ncccn2)nc1OCCO	inactive	
Oc1cccc2ccccc12	inactive	
O=[N+]([O-])c1cc(S(=O)(=O)Nc2ccccc2)ccc1Nc1ccccc1		25.3 µM (active) and 23.6 µM (active)
CN(C)c1ccc(C(c2ccccc2)c2ccc(N(C)C)cc2)cc1	inactive	
CN(C)Cc1cc(C(C)(C)C)c(O)c(C(C)(C)C)c1	inactive	
C1CN(CCOCCN2CCOCC2)CCO1	inactive	
CCC(C)=NO	inactive	
Sc1nc2ccccc2s1	inactive	
CC(C)CC(=O)CC(C)CC(C)C (configuration not stated)		37.1 µM (active)
CCCCCCC(O)CCCCCCCCCCC(=O)OC (configuration not stated)	inactive	
O=C(C(=O)c1ccccc1)c1ccccc1	inactive	
CC(C)C1OCCN1CCOC(=O)NCCCCCCNC(=O)OCCN1CCOC1C(C)C (configuration not stated)	inactive	
